Screening results: PubChem BioAssay, National Center for Advancing Translational Sciences (NCATS)
Shown is part of a subset that was picked to be rich in hits.
Sfp inh: qHTS Assay for Inhibitors of Bacillus subtilis Sfp phosphopantetheinyl transferase (PPTase). 4'-phosphopantetheinyl transferase ffp (Bacillus subtilis), Q9F4F7. Potency, µM, without a hit: largest response in the series, negative = inhibition, most hits filed as inhibitors. Biochemical Sfp PPTase activity, qHTS. 310,000 tested, 3.5% active. AID 1490, 2009;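 also: the enzyme is Sfp with the accession as filed and its product quenches rhodamine fluorescence; 0% = enzyme reaction without inhibitor and -100% = no enzyme wells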
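After 15 min at room temperature with compound, 15 nM Sfp received 5 uM rhodamine-CoA plus 12.5 uM BHQ-2-ybbR (50 mM Hepes pH 7.6, 10 mM MgCl2). Rate came from the fluorescence difference over 30 min, ex 525/em 598 nm.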
G9a inh: qHTS Assay for Inhibitors of Histone Lysine Methyltransferase G9a; Histone-lysine N-methyltransferase EHMT2 (Homo sapiens), Q96KQ7; G9a H3K9 monomethylation, AlphaScreen, 2 h; Potency, µM (doses to about 102 µM), for the others: at the top dose activity, negative = inhibition, usual class: inhibitors; 350,000 tested, 8.8% active; also: % is scaled to controls: 0 for no effect and ±100 for the full control effect; nearly all actives have a fitted effect of over 75% in size
Target sequence (Q96KQ7 913-1193 limits assumed): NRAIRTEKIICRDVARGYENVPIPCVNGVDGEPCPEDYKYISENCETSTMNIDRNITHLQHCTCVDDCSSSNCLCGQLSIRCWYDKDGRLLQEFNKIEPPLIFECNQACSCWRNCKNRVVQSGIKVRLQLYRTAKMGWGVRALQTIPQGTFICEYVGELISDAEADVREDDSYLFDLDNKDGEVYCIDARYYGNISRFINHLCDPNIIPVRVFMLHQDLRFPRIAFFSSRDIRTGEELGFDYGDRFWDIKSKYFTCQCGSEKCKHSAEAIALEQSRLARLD
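AlphaScreen detection with an anti-monomethyl H3K9 antibody quantified product after a 2 h room-temperature reaction containing 500 nM biotinylated H3K9 peptide, 20 µM SAM and 20 nM enzyme, which had been preincubated 15 min with compound.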
VDR inhibitor: Inhibitors of the vitamin D receptor (VDR): qHTS; Potency, µM, for inactives: max response, negative = inhibition, most hits filed as inhibitors; Vitamin D3 receptor (Homo sapiens), P11473; 400,000 tested, 0.93% active; VDR-SRC2-3 peptide fluorescence polarization, 2 h; also: % is scaled to controls: 0 for no effect and ±100 for the full control effect
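FP read-out; VDR + SRC2-3 coactivator peptide; 23 nl compound by pintool; 2 h RT incubation; reagents held at 4 deg C, protected from light.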
GRP78 ERSR act: qHTS for Inducers of the Endoplasmic Reticulum Stress Response (ERSR) in Human Glioma: qHTS. U87-MG GRP78 promoter luciferase reporter, 16 h. 420,000 tested, 0.02% active. AID 602332, 2012. Potency, µM, for the others: top-dose activation, usual class: activators; also: series mostly up to about 76 µM; % of control where 0% means no effect; nearly all actives have a fitted effect of over 35% in size
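Stably transfected U87-MG glioma cells carrying a GRP78-based luciferase sensor; 16 h compound incubation. Luminescence end-point read 10 min after Bright-Glo addition at room temperature.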
12-LOX inh: Primary qHTS assay for inhibitors of human arachidonate 12S-lipoxygenase (ALOX12): Round 2; Potency, µM (highest dose often 108 µM), for the others: at the top dose activity change, negative = inhibition, actives largely listed as inhibitors; purified 12hLO, xylenol orange hydroperoxide absorbance; AID 1671190, 2021; 580,000 tested, 1.1% active; also: % is scaled to controls: 0 for no effect and ±100 for the full control effect
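Purified human 12hLO (150 nM final) in 25 mM Hepes, 0.01% Triton X-100, pH 7.0 was preincubated 15 min at room temperature with compound. Then 40 uM arachidonic acid was added, 30 min. Hydroperoxide was read by Fe-XO absorbance ratio 573/405 nm.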
* marks the source's active call; other numbers are inactive results; [ ] = another dose, or the depositor's remark. Calls follow the shape of the dose curve; as a rule, active = well fitted curve in the direction sought with a large enough effect; inconclusive = small, poorly fitted or top-dose-only effect, or another doubt; inactive = no such curve, though single readings can be large; an effect the other way counts as inactive or inconclusive. Potency is read from the fitted curve at half-maximal effect.

`Cc1ccc2[nH]c(=O)c(CN(Cc3cccs3)S(=O)(=O)c3ccc4c(c3)OCCO4)cc2c1` gave Sfp inh 3%, G9a inh 1µM*, VDR inhibitor -17%, GRP78 ERSR act -1% and 12-LOX inh -31%.
Screening COC(=O)c1cc(C(=O)OC)cc(-c2ccc(C=O)o2)c1 returned 12-LOX inh -1%.
`O=C(O)C1CCN(C(=O)COc2ccc3c4c(c(=O)oc3c2)CCC4)CC1` gave Sfp inh 16%, G9a inh 50µM*, VDR inhibitor -10%, GRP78 ERSR act -2% and 12-LOX inh -15%.
N#C/C=C1/NC(=O)c2ccccc2S1 was read as Sfp inh 7%, G9a inh 45µM*, VDR inhibitor -14%, GRP78 ERSR act -5% and 12-LOX inh 2%.
For CCc1ncc2c(=O)n(Cc3ccc(OC)cc3)ccn12 the results were 12-LOX inh 26%.
`CCC1Oc2ccc(NC(=O)COc3ccccc3)cc2CN(C(CC)c2ccccc2)C1=O` (configuration not stated) gave 12-LOX inh 3%.
COc1ccc(OC)c(C2C(C(C)=O)=C(O)C(=O)N2CCc2ccc(OC)c(OC)c2)c1 (configuration not stated) was read as Sfp inh -14%, G9a inh inconclusive, VDR inhibitor -5%, GRP78 ERSR act 1% and 12-LOX inh inconclusive.
For O=[N+]([O-])c1cccc(NN=Nc2ccccc2)c1 the results were Sfp inh -10%, G9a inh 45µM*, VDR inhibitor 29%, GRP78 ERSR act -1% and 12-LOX inh 16µM*.
COC(=O)c1ccc(CNC(=O)c2ccccc2-c2ccccc2)cc1 was read as 12-LOX inh -49%.
For Cc1ccc(-n2nnnc2C(Cl)c2nnnn2-c2ccc(C)cc2)cc1 the results were Sfp inh inconclusive, G9a inh inconclusive, VDR inhibitor 25µM*, GRP78 ERSR act 7% and 12-LOX inh -28%.
COc1ccc2c(CCNC(=O)c3ccccc3F)c[nH]c2c1 was read as 12-LOX inh 23%.
`CC(C)CCNC(=S)Nc1ccccc1F` gave Sfp inh -2%, G9a inh 10%[59 µM], VDR inhibitor -22%, GRP78 ERSR act 0% and 12-LOX inh -10%.
`COc1ccccc1C(CC(=O)NCC(C)C)c1cn(C)c2ccccc12` (configuration not stated) gave 12-LOX inh 35%.
COc1ccc(C(=O)C2CCN(CCS(=O)c3ccccc3)CC2)cc1 (configuration not stated) was read as 12-LOX inh -29%.
For CC(C)OC(=O)CSc1nnc(-c2ccc(C(C)(C)C)cc2)n1N the results were Sfp inh 16µM*, G9a inh 13µM*, VDR inhibitor inconclusive, GRP78 ERSR act 0% and 12-LOX inh inconclusive.
For CC(=O)NS(=O)(=O)c1ccc2c(c1)C(=O)c1cc(S(=O)(=O)NC(C)=O)ccc1-2 the results were Sfp inh 15%, G9a inh 9%[0.501 µM], VDR inhibitor -1%, GRP78 ERSR act -5% and 12-LOX inh -1%.
`O=C(Cc1nc2ccccc2[nH]1)c1cccc([N+](=O)[O-])c1` gave Sfp inh 14µM*, VDR inhibitor -19%, GRP78 ERSR act -3% and 12-LOX inh -14%.
`O=C(O)COc1ccc(/C=C/c2ccc3cccc([N+](=O)[O-])c3n2)cc1` gave Sfp inh -10%, G9a inh 28µM*, VDR inhibitor -6%, GRP78 ERSR act -5% and 12-LOX inh -24%.
Screening CC(=O)C(C(C)=O)C1(O)C(=O)c2ccccc2C1=O returned Sfp inh -15%, G9a inh 50µM*, VDR inhibitor inconclusive, GRP78 ERSR act -2% and 12-LOX inh inconclusive.
c1ccc2c(c1)ncn2Cc1nnc2sc(-c3ccncc3)nn12 was read as Sfp inh 16µM*, G9a inh inconclusive, VDR inhibitor -13%, GRP78 ERSR act -6% and 12-LOX inh 0%.
Screening O=C(Nc1ccc(-c2nc3ccccc3[nH]2)cc1)c1ccc2c(c1)OCO2 returned Sfp inh -24%, G9a inh 71µM*, VDR inhibitor 0%, GRP78 ERSR act 5% and 12-LOX inh 13%.
COc1ccc(C2=NN3C(C2)c2ccccc2OC32C(=O)N(C)c3ccccc32)cc1 (configuration not stated) was read as Sfp inh inconclusive, G9a inh 25µM*, VDR inhibitor -4%, GRP78 ERSR act 0% and 12-LOX inh -3%.
`O=C1OC2(c3ccccc31)c1cc(I)c(O)c(I)c1Oc1c2cc(I)c(O)c1I` gave Sfp inh 14µM*, G9a inh inconclusive, VDR inhibitor 4.5µM*, GRP78 ERSR act 1% and 12-LOX inh 1.6µM*.
Screening Cc1ccsc1C(=O)OCC(=O)NC(=O)NC(C)(C)C returned 12-LOX inh -2%.
Screening Cc1cc(OC(C)C(=O)N(Cc2ccc(N(C)C)cc2)Cc2ccco2)ccc1Cl (configuration not stated) returned G9a inh 13µM*, VDR inhibitor 14% and 12-LOX inh 0%.
For CCC(Oc1ccccc1F)C(=O)Nc1ccccc1Cl (configuration not stated) the results were 12-LOX inh -21%.
Screening S=c1cn[nH]c2ccccc12 returned VDR inhibitor -8%, GRP78 ERSR act -3% and 12-LOX inh 40µM*.
For C(#Cc1cc(-c2ccccc2)nc(-c2ccccc2)c1)c1ccccc1 the results were 12-LOX inh 10%.
`Cc1ccc(S(=O)(=O)c2nc(-c3cccs3)oc2N2CCC(C)CC2)cc1` gave G9a inh inconclusive, VDR inhibitor 5%, GRP78 ERSR act 1% and 12-LOX inh -21%.
